According to PubChem BioAssay AID1159580 (chemical genetic matrix, 2015):
“And” between values parts separate entries of the source, which are not always exact repeats. Identical values can stand only once. About 2,000 (36%) of roughly 5,500 compounds were called active. Another 18% or so got no clear call; they are omitted. Cut-off read from the data, not from the text of the source: active = normalized growth mostly below about 0.91 (no sharp cut-off); inconclusive = no clear call, values can overlap the other calls; inactive = mostly above about 0.92. Some of the results follow.

Assay: chemical genetic growth profiling, strain panel (AID 1159580);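 note: tested at 20 µM; growth read once vehicle control cultures reached saturation at 30 °C; 1 = growth at the plate median or of vehicle wells; lower values mean less growth of the strain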
Details: S. cerevisiae deletion strains, growth OD

Measured: normalized growth

CC12CC3CC(C)(C1)CC(N)(C3)C2
inactive: locus YAL013W, strain DEP1, active compounds read low 1 and 0.983 | locus YAL021C, strain ccr4, active compounds read low 1 | locus YAL026C, strain drs2, active compounds read low 0.99 | locus YAL030W, strain snc1, active compounds read low 0.976 | locus YAL040C, strain CLN3, active compounds read low 1.06 | locus YBL061C, strain skt5, active compounds read low 0.977 | locus YBR009C, strain hhf1, active compounds read low 0.993 | locus YBR021W, strain FUR4, active compounds read low 1.02 | locus YBR023C, strain chs3, active compounds read low 0.985 | locus YBR171W, strain sec66, active compounds read low 0.98 | locus YBR229C, strain ROT2, active compounds read low 0.997 | locus YBR231C, strain swc5, active compounds read low 0.963 | locus YBR279W, strain paf1, active compounds read low 0.981 | locus YCL011C, strain gbp2, active compounds read low 1.01 | locus YCL016C, strain dcc1, active compounds read low 1.01 | locus YCL029C, strain bik1, active compounds read low 1.02 | locus YCL061C, strain MRC1 (second series), active compounds read low 0.994 | locus YCL061C, strain MRC1, active compounds read low 0.989 | locus YCL069W, strain vba3, active compounds read low 0.992 | locus YCR088W, strain abp1, active compounds read low 0.982 | locus YDL005C, strain med2, active compounds read low 0.988 | locus YDL035C, strain GPR1, active compounds read low 0.999 | locus YDL040C, strain nat1, active compounds read low 0.986 | locus YDL074C, strain BRE1, active compounds read low 1.03 | locus YDL101C, strain DUN1, active compounds read low 1.02 | locus YDL134C, strain PPH21, active compounds read low 1 | locus YDL185W, strain tfp1, active compounds read low 1.01 | locus YDL192W, strain arf1, active compounds read low 1.01 | locus YDR001C, strain nth1, active compounds read low 0.999 | locus YDR069C, strain doa4, active compounds read low 0.983 | locus YDR101C, strain arx1, active compounds read low 1.01 | locus YDR137W, strain rgp1, active compounds read low 1.01 | locus YDR150W, strain NUM1, active compounds read low 0.996 and 1 | locus YDR159W, strain sac3, active compounds read low 0.962 | locus YDR162C, strain NBP2, active compounds read low 1.01 | locus YDR195W, strain ref2 0.94 | locus YDR297W, strain sur2, active compounds read low 0.988 | locus YDR318W, strain mcm21, active compounds read low 1.02 | locus YDR334W, strain swr1, active compounds read low 1.01 | locus YDR335W, strain msn5, active compounds read low 0.986 | locus YDR363W, strain ESC2, active compounds read low 0.959 | locus YDR388W, active compounds read low 1.01 | locus YDR392W, strain spt3, active compounds read low 0.993 | locus YDR502C, strain sam2, active compounds read low 1.01 | locus YEL003W, strain gim4, active compounds read low 0.986 | locus YEL037C, strain rad23, active compounds read low 0.981 | locus YEL061C, strain CIN8 (second series), active compounds read low 0.971 | locus YEL061C, strain CIN8, active compounds read low 1 | locus YER002W, strain NOP16, active compounds read low 1.02 | locus YER015W, strain faa2, active compounds read low 0.998 | locus YER016W, strain bim1, active compounds read low 0.979 | locus YER110C, active compounds read low 1 | locus YER111C, strain swi4, active compounds read low 0.983 | locus YER155C, strain BEM2 (second series), active compounds read low 0.989 | locus YER155C, strain BEM2, active compounds read low 1.01 | locus YER167W, strain BCK2, active compounds read low 1.01 | locus YFR010W, strain ubp6, active compounds read low 0.988 | locus YGL078C, strain dbp3, active compounds read low 0.999 | locus YGL086W, strain mad1, active compounds read low 0.988 | locus YGL167C, strain pmr1, active compounds read low 1.01 | locus YGL173C, strain kem1, active compounds read low 0.957 | locus YGL227W, strain vid30, active compounds read low 0.994 | locus YGL240W, strain doc1, active compounds read low 0.966 | locus YGL248W, strain PDE1, active compounds read low 0.999 | locus YGL253W, strain hxk2, active compounds read low 0.977 | locus YGR078C, strain PAC10, active compounds read low 1.02 and 0.97 | locus YGR135W, strain pre9, active compounds read low 1.01 | locus YGR229C, strain SMI1, active compounds read low 1.02 | locus YGR252W, strain gcn5, active compounds read low 0.968 | locus YHR013C, strain ard1, active compounds read low 0.983 | locus YHR027C, strain rpn1, active compounds read low 0.995 | locus YHR030C, strain SLT2, active compounds read low 1.01 and 0.993 | locus YHR079C, strain IRE1 (second series), active compounds read low 1.01 | locus YHR079C, strain IRE1, active compounds read low 0.965 | locus YHR094C, strain hxt1, active compounds read low 1.01 | locus YHR129C, strain ARP1, active compounds read low 1.02 | locus YHR142W, strain chs7, active compounds read low 0.963 | locus YHR200W, strain rpn10, active compounds read low 1 | locus YIL066C, strain RNR3, active compounds read low 1.01 | locus YIL073C, strain SPO22, active compounds read low 1.09 | locus YIL125W, strain kgd1, active compounds read low 1 | locus YIR030C, strain dcg1, active compounds read low 1.01 | locus YJL092W, strain hpr5, active compounds read low 0.983 | locus YJL095W, strain BCK1 (second series), active compounds read low 0.985 | locus YJL095W, strain BCK1, active compounds read low 1.04 and 1 | locus YJL115W, strain asf1, active compounds read low 0.976 | locus YJL129C, strain trk1, active compounds read low 0.958 | locus YJL134W, strain LCB3, active compounds read low 0.999 | locus YJL154C, strain vps35, active compounds read low 0.972 | locus YJL164C, strain tpk1, active compounds read low 1.01 | locus YJL166W, strain qcr8, active compounds read low 0.984 | locus YJL168C, strain set2, active compounds read low 1 | locus YJL187C, strain SWE1 (second series), active compounds read low 1.02 | locus YJL187C, strain SWE1, active compounds read low 0.992 | locus YJR043C, strain POL32, active compounds read low 1.01 | locus YJR066W, strain TOR1, active compounds read low 0.923
